This note sets out measurements from PubChem BioAssay AID709 (SRMLSC, 2007).

Hit rate of the full screen: of about 65,000 compounds, about 3,600 (5.5%) were called active. The sample holds actives, similar compounds and a random draw of the others, so the mix is not that of the screen. Unmarked numbers belong to inactive results.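 The calls were made as follows: active = at 10 µM, mean starting fluorescence two-fold or more over control wells; inactive = the rest.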

The nature of the assay: intrinsic fluorescence of library compounds, ex339/em460 – biochemical, MLSMR library, data from DPM-DC assay, artefact control, profiling panel (AID 709).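 Also: signal is the first read of a kinetic run.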 Conditions: compound autofluorescence, ex339/em460 nm, NADH buffer; at 10 µM; hits give high values; 1 = no-compound wells, NADH background.
Regarding `CCN(c1ccccc1)S(=O)(=O)c1cccc(C(=O)O)c1`, the fluorescence fold increase is 0.98.

In the case of `CCOC(=O)c1sc2nc(CSCC(=O)OCc3ccc(C(=O)OC)o3)[nH]c(=O)c2c1C`, the fluorescence fold increase was 1.46.

Take `Cn1c(Cc2csc(N)n2)nnc1SC/C=C/c1ccccc1`: the fluorescence fold increase is 1.1. The value for `CCOC(=O)c1nc(-c2ccc3c(c2)OCO3)[nH]c1C` was 1.4; that for `Cc1cc(/C=N/n2cnnc2)c(C)n1-c1ccc2ncccc2c1` was 1.05. For the compound `CSc1ccc(-c2c(C#N)c(N)nc3c2c(C)nn3-c2ccccc2)cc1`, the fluorescence fold increase was 3.9 (active). `O=C(NCc1ccc(Cl)cc1)c1cc2c(nc3sccn32)s1`: the fluorescence fold increase is 2.6 (active). Take `Cc1ccc2cccc(S(=O)(=O)N3CCN(c4ccccc4F)CC3)c2n1`: the fluorescence fold increase was 1.14. On to `CC(c1nnc(SCC(=O)Nc2sccc2C#N)n1-c1ccc(Cl)cc1)N(C)C` (stereo not drawn), for which the fluorescence fold increase was 1.06. Regarding `CCOC(=O)N1CCN(C(=O)c2cc3c(-c4ccc(Cl)cc4)nn(C)c3s2)CC1`, the fluorescence fold increase was 1.19. As to `c1coc(-c2nc3nc4ccccc4n3nc2-c2ccco2)c1`, the fluorescence fold increase is 0.92. For the compound `CCCCOCCCNC(=O)c1ccccc1OCC`, the fluorescence fold increase was 1.

For the compound `Cc1cc(C)c2c(n1)nn1c(-n3ccnc3)cc(C)nc21`, the fluorescence fold increase was 3.27 (active). The value for `Cc1ccc(OCCCC(=O)N2CCOCC2)c(C)c1` was 1.13; that for `CCCCC(=O)Nc1ccc2c(c1)OCCO2` was 1.08. In the case of `C[N+](C)(C)CCNC(=O)c1c(O)c2c([nH]c1=O)CCCC2`, the fluorescence fold increase is 1.18. For the compound `CCOC(=O)C1=C(C)N=c2s/c(=C\C(=O)OC)c(=O)n2C1c1ccc(OC)cc1` (stereo not drawn), the fluorescence fold increase was 1.08. For the compound `COC(=O)Cc1c(C)c2ccc(OCC(=O)NCc3ccc4c(c3)OCO4)cc2oc1=O`, the fluorescence fold increase was 2.07 (active).

Regarding `CN(c1ccc(C(=O)N2CCc3ccccc3C2)cc1)S(C)(=O)=O`, the fluorescence fold increase is 1.11.

In the case of `Cc1cc(N2C(=O)c3ccc(C(=O)NCc4ccccc4)cc3C2=O)no1`, the fluorescence fold increase was 1.1. Turning to `CCCOc1ccc(CN(CCO)CCO)cc1C(=O)OC`, the fluorescence fold increase was 1.07. As to `CCc1nnc(NC(=O)CSc2nnc(COc3ccc(C#N)cc3)n2-c2ccccc2)s1`, the fluorescence fold increase is 1.27. `Cc1nc(Nc2ccc3c(c2)OCCO3)c2nnn(Cc3ccccc3Cl)c2n1`: the fluorescence fold increase was 2.39 (active). The value for `CCC1(C)N(O)C(C)(C)C(c2ccc(OC)cc2)=[N+]1[O-]` (stereo not drawn) was 1.08. On to `CC(C)(C)OC(=O)c1c(N)n(CCCN2CCCC2=O)c2nc3ccccc3nc12`, for which the fluorescence fold increase is 3.76 (active). In the case of `COC(=O)Cc1csc(Nc2c(C)n(C)n(-c3ccccc3)c2=O)n1`, the fluorescence fold increase was 1.09. In the case of `O=C(Cn1cnc2c(nnn2-c2ccccc2)c1=O)N1CCC(Cc2ccccc2)CC1`, the fluorescence fold increase is 1.07. As to `CN1CCN(S(=O)(=O)c2ccc3[nH]cc(C(=O)O)c(=O)c3c2)CC1`, the fluorescence fold increase was 2.17 (active).

For `COC(=O)c1sc(=S)n(-c2ccccc2)c1N`, the fluorescence fold increase is 1.02. In the case of `CCc1ccc2oc(-c3ccc(N)cc3)nc2c1`, the fluorescence fold increase is 2.12 (active). With `CC(C)C1N=C2c3ccccc3N=C(SCC(=O)c3ccc(O)c(O)c3)N2C1=O` (stereo not drawn), the fluorescence fold increase is 1.21. Regarding `Cc1cc(=O)[nH]c(SCC(N)=O)c1C#N`, the fluorescence fold increase was 1.12.

Consider `Cn1c(COc2ccc(Cl)cc2)nc2ccccc2c1=O`, for which the fluorescence fold increase was 1.18. Turning to `Cc1ccc(-n2nc3cc(Cl)c(NC(=O)c4ccco4)cc3n2)cc1`, the fluorescence fold increase is 1.84. `CCn1c(=O)cc(SCC(=O)NCc2ccc3c(c2)OCO3)c2ccccc21`: the fluorescence fold increase is 1.2. As to `COc1ccc(OC)c(CNC(=O)CCc2nc(-c3cccs3)no2)c1`, the fluorescence fold increase is 1.09. On to `CCOC(=O)c1[nH]c2ccc(OC)cc2c1NC(=O)N1CCOCC1`, for which the fluorescence fold increase is 3.83 (active). Next, `Cc1ccccc1NC(=O)NCc1ccco1`: 1.12; `CCc1c(O)nc(SCC(=O)N2CCCCC2)n(-c2ccccc2C)c1=O`: 1.04. Regarding `N#Cc1nc(COc2ccc(Cl)cc2)oc1N1CCCC1`, the fluorescence fold increase is 1.02. As for `CCC(c1nnnn1Cc1ccccc1)N(Cc1cc2cc(OC)ccc2[nH]c1=O)CC1CCCO1` (stereo not drawn), the fluorescence fold increase was 1.46.

For `CCOC(=O)c1cc(NC(=O)SCC(=O)O)c(C)nc1C`, the fluorescence fold increase is 1.15. Regarding `CCc1ccccc1NC(=O)c1cccs1`, the fluorescence fold increase was 1.09. With `O=C(Nc1ccccc1N1CCN(C(=O)c2ccccc2)CC1)c1ccc2c(c1)OCO2`, the fluorescence fold increase was 1.1. For `CCOC(=O)c1ccc(NC(=O)CS(=O)(=O)c2cn(CC)c3ccccc23)cc1`, the fluorescence fold increase was 1.08. The value for `CCOc1cc2[nH]c(=S)n(CCCN3CCCC3=O)c(=O)c2cc1OCC` was 1.07; that for `N#Cc1c2c(c(N3CCN(CCO)CC3)n3c1nc1ccccc13)CCCC2` was 1.53. The value for `CS(=O)(=O)N1CCN(C(=O)c2cc3ccccc3oc2=O)CC1` was 1.14.

Turning to `CCOC(=O)c1cnc(-n2nc(C)cc2C)nc1-n1nc(C)cc1C`, the fluorescence fold increase is 1.13. Consider `COc1ccc(OCc2ccc(-c3nc4ccccc4c(=O)n3N)o2)cc1`, for which the fluorescence fold increase is 1.1.

On to `O=C1c2ccccc2-c2ncnc3c(N4CCOCC4)cc(N4CCOCC4)c1c23`, for which the fluorescence fold increase was 1.04. Next, `O=C1CCCC2=C1C(c1cccs1)n1nc(SCc3ccccc3)nc1N2` (stereo not drawn): 2.52 (active); `O=C(N1CCOCC1)N(Cc1ccccc1)c1ccccn1`: 1.08. Next, `CCOc1ccc(S(=O)(=O)n2ccnc2)c2ccccc12`: 1.04; `CCC(CC)c1nnc(NS(=O)(=O)Cc2ccccc2)s1`: 1.09. The value for `CN(C)c1nc2n(c(=O)n1)CCO2` was 1.07; that for `O=c1cc(Cn2nnc(-c3ccc(Cl)cc3)n2)nc2sccn12` was 1.22. As for `CCC(c1nnnn1Cc1ccco1)N(Cc1cc2cc(OC)ccc2[nH]c1=O)C1CCCCC1` (stereo not drawn), the fluorescence fold increase is 1.39. Turning to `CCOC(=O)N1CCN(C(=O)CSc2ccc(Cl)cc2)CC1`, the fluorescence fold increase is 1.07.

On to `Cn1c(=O)c2c(nc(CN3CCOCC3)n2Cc2ccccc2)n(C)c1=O`, for which the fluorescence fold increase is 1.04. Regarding `c1ccc(-c2[nH]ncc2-c2nc3ccccc3[nH]2)cc1`, the fluorescence fold increase was 1.2. As for `C=CCn1c(C)cc(C(=O)CN2C(=O)c3ccccc3C2=O)c1C`, the fluorescence fold increase is 1.04. With `O=C(O)c1ccc(NC(=O)C2CCCCC2)cc1`, the fluorescence fold increase was 1.11.

As for `CCOc1cc(C2C(C(=O)OC)=CN(C3CCCC3)C=C2C(=O)OC)cc(Br)c1O`, the fluorescence fold increase is 2.88 (active).

On to `Cc1ccc(NC(=O)c2nc[nH]c2C(=O)N2CCCCC2)c(C(=O)c2ccccc2)c1`, for which the fluorescence fold increase is 1.13. In the case of `COC(=O)c1c(NC(=O)CSc2nncs2)sc2c1CCCCC2`, the fluorescence fold increase is 1.1. Turning to `O=C(CSc1nc2ncccc2[nH]1)Nc1ccc2c(c1)OCCO2`, the fluorescence fold increase is 1.01. For the compound `O=C(CSc1nnc(-c2ccccn2)n1-c1ccccc1)Nc1ccc2c(c1)OCO2`, the fluorescence fold increase was 1.08.
